# Data from the supplement of paper PMC6555819.
# How the values were obtained:
# Assay in all cases: PBM binding z-score (relative to random genomic background probes); higher = stronger binding; sequences stand for … in GC…GCGATTGACAGCGTAGAATGAAGG
# [1] = system: FXR:RXRa (NR concentration 270 nM, RXRa partner concentration 90 nM)
# Procedure, shortened: (§1)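 The probes on custom Agilent 4×180K protein-binding microarrays were double-stranded, with 34-nt variable regions bearing direct-repeat seeds, single-nucleotide variants, half-site ablations and random human genomic background sequences. Incubation lasted 1 h with ligand-free nuclear receptor dimers in PBS pH 7.4, 2% milk, 0.02% Triton X-100, 1 mM DTT, 0.2 mg/mL BSA and 0.4 mg/ml salmon testes DNA. Antibodies against each partner (one per run) detected bound dimers, and fluorescence scans were regression-normalized. Binding z-scores take the random background probes as reference.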
# [2] = system: LXRa:RXRa (NR concentration 270 nM, RXRa partner concentration 90 nM)
# Procedure, shortened: as §1
# [3] = system: LXRa homodimer (NR concentration 270 nM)
# Procedure, shortened: as §1
# [4] = system: LXRb:RXRa (NR concentration 270 nM, RXRa partner concentration 90 nM)
# Procedure, shortened: as §1
# [5] = system: LXRb homodimer (NR concentration 270 nM)
# Procedure, shortened: as §1
# [6] = system: PPARa:RXRa (NR concentration 270 nM, RXRa partner concentration 90 nM)
# Procedure, shortened: as §1
# [7] = system: PPARg:RXRa (NR concentration 180 nM, RXRa partner concentration 90 nM)
# Procedure, shortened: as §1
# [8] = system: PPARg:RXRa 270nM:90nM, anti-RXR (NR concentration 270 nM, RXRa partner concentration 90 nM)
# Procedure, shortened: as §1
# [9] = system: PPARg:RXRa 30nM:10nM, anti-RXR (NR concentration 30 nM, RXRa partner concentration 10 nM)
# Procedure, shortened: as §1
# [10] = system: PPARg:RXRa 90nM:30nM, anti-RXR (NR concentration 90 nM, RXRa partner concentration 30 nM)
# Procedure, shortened: as §1
# [11] = system: PPARg:RXRa DBDmut IVT, anti-RXR (DBD mutation: RXRa K156A/R161A, NR concentration 270 nM, RXRa partner concentration 90 nM)
# Procedure, shortened: as §1
# [12] = system: PPARg:RXRa IVT, anti-PPARg (NR concentration 270 nM, RXRa partner concentration 90 nM)
# Procedure, shortened: as §1
# [13] = system: PPARg DBDmut:RXRa IVT, anti-PPARg (DBD mutation: PPARg1 K132A/R137A, NR concentration 270 nM, RXRa partner concentration 90 nM)
# Procedure, shortened: as §1
# [14] = system: PPARg DBDmut IVT, anti-PPARg (DBD mutation: PPARg1 K132A/R137A, NR concentration 270 nM)
# Procedure, shortened: as §1
# [15] = system: PPARg homodimer (NR concentration 180 nM)
# Procedure, shortened: as §1
# [16] = system: PXR:RXRa (NR concentration 270 nM, RXRa partner concentration 90 nM)
# Procedure, shortened: as §1
# [17] = system: PXR homodimer (NR concentration 270 nM)
# Procedure, shortened: as §1
# [18] = system: RARa:RXR (NR concentration 270 nM, RXRa partner concentration 90 nM)
# Procedure, shortened: as §1
# [19] = system: RARa homodimer (NR concentration 270 nM)
# Procedure, shortened: as §1
# [20] = system: RARb:RXRa (NR concentration 270 nM, RXRa partner concentration 90 nM)
# Procedure, shortened: as §1
Sequence,PBM binding z-score [1],PBM binding z-score [2],PBM binding z-score [3],PBM binding z-score [4],PBM binding z-score [5],PBM binding z-score [6],PBM binding z-score [7],PBM binding z-score [8],PBM binding z-score [9],PBM binding z-score [10],PBM binding z-score [11],PBM binding z-score [12],PBM binding z-score [13],PBM binding z-score [14],PBM binding z-score [15],PBM binding z-score [16],PBM binding z-score [17],PBM binding z-score [18],PBM binding z-score [19],PBM binding z-score [20]
TCTCCGAGGACACGAAGGTCAGAGCTTTCCAGAG,1.91,0.842,0.15,0.919,-0.353,2.09,0.489,1.61,2.34,2,1.19,1.32,-0.386,-0.524,1.23,2.1,1.31,2.06,-0.358,3.54
CGTCCAAGGTGAGCAGGTCAGTGAAAGCGACGTG,0.495,0.118,-0.619,0.202,-1.28,1.73,0.537,1.08,-0.475,0.388,1.99,2.14,-0.318,-0.865,0.43,0.116,-0.516,0.783,-0.389,2.67
CGAACTAGGCCATTGACAGGACAGTGAATAGTAA,-0.28,-0.21,0.0668,-0.366,-0.825,1.53,2.02,1.77,0.274,0.972,6.87,5.51,1.09,0.545,0.245,-0.291,0.0591,-0.304,-0.0299,0.565
CGAACTAGGTCATCCAAGACAGTGAATACATTGA,4.2,2.37,0.551,2.26,0.197,4.78,8.08,6.67,4.23,5.9,8.33,8.19,3.65,2.15,1.93,1.67,0.36,2.67,1.01,3.95
AGAACGAGGGCACGCTGAGTTGAGAGCAGAGTAG,1.03,1.06,-0.514,0.188,-0.934,2.12,2.05,1.81,0.0205,0.958,4.1,3.68,0.22,0.203,0.469,1.01,0.0274,1.35,-0.318,2.54
GATACAGGGTCAGTTAGAGGCCAGAGTATGGAAA,4.02,2.54,0.247,2.39,0.0768,3.64,2.24,2.27,0.448,1.45,1.02,1.82,0.545,0.433,2.89,2.85,1.17,3.86,0.673,3.77
